Screens: PubChem, National Center for Advancing Translational Sciences (NCATS)
Pf growth 48h – Primary qHTS for delayed death inhibitors of the malarial parasite plastid, 48 hour incubation; P. falciparum luciferase growth in erythrocytes, 48 h; Potency, µM (top dose mostly 28.7 µM), usual class: inhibitors; 5.9% of 310,000 active
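Luminescence readout; reporter = integrated firefly luciferase in P. falciparum. RBC culture at 2% hematocrit, 0.1% parasitemia final, 37 C/5% CO2; decreased signal taken as growth inhibition.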
Shiga inhibitor – A qHTS for Small Molecule Inhibitors of Shiga Toxin; Vero cells, Shiga toxin protein synthesis inhibition reporter; inhibition, % at 38.7 µM; 9.2% of 290,000 active; AID 2315, 2010; in the data active = inhibition mostly above about 28%, no sharp cut-off; inactive = mostly below about 43%
Pf growth 96h – Primary qHTS for delayed death inhibitors of the malarial parasite plastid, 96 hour incubation; P. falciparum luciferase reporter growth, 96 h; Potency, µM (top dose mostly 28.7 µM), actives largely listed as inhibitors; 6.9% of 320,000 active; AID 504834, 2011
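96 h incubation, 37 C, 5% CO2, of luciferase-reporter P. falciparum-infected RBCs (2% hematocrit, 0.05% parasitemia final) with test compounds; endpoint luminescence.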
HCV inhibitor – qHTS Assay for Inhibitors of Hepatitis C Virus (HCV); 3.4% of 340,000 active; Huh7.5.1 HCVcc-Cre infection, luciferase reporter, 44 h; AID 651820, 2012; Potency, µM (top dose mostly 41.8 µM), usual class: inhibitors
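A cell-based infection assay in which seeded cells (1,000 per well) receive test compound after 4 h, are inoculated with HCVcc-Cre at approximately 0.5 moi, and are incubated 44 h before luminescence detection.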
Cycloheximide cs – Cycloheximide Counterscreen for Small Molecule Inhibitors of Shiga Toxin; AID 2314, 2010; 12% of 300,000 active; cell reporter, cycloheximide protein synthesis inhibition counterscreen; max response, %; in the data active = max response mostly above about 13%, no sharp cut-off; inactive = mostly below about 14%; note: read at 38.3 µM for the half of the compounds with a filed dose
HCMV antiviral – qHTS Assay for inhibitors of the human cytomegalovirus (HCMV). HFF cells, HCMV-luciferase reporter, 72 h; stronger effect = lower value. activity change, negative = inhibition, % at 57.5 µM. 4.5% of 410,000 active; in the data active = activity change below about -60%; inconclusive = no clear call, values can overlap the other calls; inactive = above about -39%
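Two-dose cell screen: HFF monolayers treated with compounds and infected with luciferase-expressing HCMV at 1 PFU/cell, 72 h at 37C, then lysed for luciferase measurement.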
Numbers stand for hits; [ ] = another dose, or the depositor's remark. In the library only some 21% were active in any assay of this set; here they are far more common. Unless noted, calls come from the whole dose curve; as a rule, active = well fitted inhibition curve with a large enough effect; inconclusive = small, poorly fitted or top-dose-only effect, or another doubt; inactive = no such curve, though single readings can be large or run the other way.

Screening Cc1ccccc1-c1noc(-c2ccc(N3CCN(C)CC3)c([N+](=O)[O-])c2)n1 returned HCMV antiviral -75.4.
`Cc1cc(S(=O)(=O)N2CCN(c3c(C)cccc3C)CC2)ccc1F` gave Pf growth 48h inconclusive, Shiga inhibitor inactive, HCV inhibitor inconclusive, Cycloheximide cs inactive and HCMV antiviral inactive.
CCOCCCNC(=O)C1(O)c2ccccc2NC(=O)N1c1ccc(Cl)c(Cl)c1 (stereo not drawn) was read as Pf growth 48h inactive, Shiga inhibitor inactive, Pf growth 96h inconclusive, HCV inhibitor inactive, Cycloheximide cs inactive and HCMV antiviral inactive.
For Cc1ccc(S(=O)(=O)Nc2ccc(S(=O)(=O)Nc3nccs3)cc2)c([N+](=O)[O-])c1 the results were Pf growth 48h inactive, Shiga inhibitor inactive, Pf growth 96h 2.9µM, HCV inhibitor inactive, Cycloheximide cs inactive and HCMV antiviral inactive.
Screening CC(=O)Nc1cc(-c2ccc(C(=O)N3CCOCC3)cc2)cn2c(-c3cccc(C(F)(F)F)c3)cnc12 returned HCMV antiviral inactive.
O=C(N/N=C\c1c[nH]c2ccccc12)c1ccc(O)cc1 was read as Pf growth 48h inactive, Shiga inhibitor 63.2, Pf growth 96h inactive, HCV inhibitor inactive, Cycloheximide cs 39.2 and HCMV antiviral inactive.
CC(C)CN1C(=O)c2ccc(NC(=O)C3CC3)cc2C1=O was read as Pf growth 48h inactive, Shiga inhibitor inactive, Pf growth 96h inactive, HCV inhibitor inactive[8.37 µM], Cycloheximide cs inactive and HCMV antiviral inactive.
For C=CCn1c(SCC(=O)Nc2ccccc2)nc2scc(-c3cccs3)c2c1=O the results were Shiga inhibitor inactive, Pf growth 96h inactive, HCV inhibitor inactive, Cycloheximide cs inactive and HCMV antiviral inactive.
`Cc1noc(C)c1COC(=O)c1cccc(S(=O)(=O)N2c3ccccc3CC2C)c1` (stereo not drawn) gave Pf growth 48h inconclusive, Shiga inhibitor inactive, Pf growth 96h inactive, HCV inhibitor 11.2µM, Cycloheximide cs inactive and HCMV antiviral inactive.
For CCCOc1ccc(Nc2cc(C)nc(C)n2)cc1 the results were HCMV antiviral inactive.
`CCOC(=O)c1cnn(Cc2cccc(Cl)c2)c1C` gave Pf growth 48h 13µM, Shiga inhibitor inactive, Pf growth 96h inconclusive, HCV inhibitor inactive, Cycloheximide cs inactive and HCMV antiviral inactive.
Screening CCn1c(=NC(=O)c2ccc(N3C(=O)CCC3=O)cc2)sc2c(OC)ccc(OC)c21 returned Shiga inhibitor inactive, Pf growth 96h inconclusive, HCV inhibitor 14µM, Cycloheximide cs inactive and HCMV antiviral inactive.
Screening COc1cccc(C2=NS(=O)(=O)N(C)C(C(=O)Nc3ccccc3SC)=C2)c1 returned HCMV antiviral inactive.
Screening CCN(CC)CCCNc1nc(SC)nc2sc3c(c12)CCN(C)C3 returned Pf growth 48h inconclusive, Shiga inhibitor inactive, Pf growth 96h inconclusive and Cycloheximide cs inactive.
Screening CC1CCc2sc3ncnc(N4CCOCC4)c3c2C1 (stereo not drawn) returned Pf growth 48h inconclusive, Shiga inhibitor inactive, HCV inhibitor 10µM, Cycloheximide cs inactive and HCMV antiviral inconclusive.
Screening Cc1ccc(C(=O)Nc2onc3c2CCCC3)cc1 returned HCMV antiviral -74.9.
Screening CC(C)c1[nH]nc2c1C(c1ccccc1)NC2=O (stereo not drawn) returned HCMV antiviral inactive.
Screening Cc1ccccc1C(=O)Nc1nnc(-c2ccc(C(C)(C)C)cc2)s1 returned Pf growth 48h inactive, Shiga inhibitor inactive, Pf growth 96h inactive, HCV inhibitor inactive, Cycloheximide cs 15.7 and HCMV antiviral inactive.
CC(=O)c1ccc(NC(=O)C(C)Oc2ccc(N(C)S(=O)(=O)c3ccc(C)cc3)cc2)cc1 (stereo not drawn) was read as Pf growth 48h 15µM, Pf growth 96h 13µM, HCV inhibitor 13µM and HCMV antiviral inactive.
CN(C)CCNC(=O)c1cccc2nc3c(ccc4ccccc43)nc12 was read as HCV inhibitor 7.94µM and HCMV antiviral -96.4.
`COc1ccc(Nc2nc(C)c3ccccc3n2)cc1` gave Pf growth 48h inactive, Shiga inhibitor 135, Pf growth 96h 3.7µM, HCV inhibitor inconclusive, Cycloheximide cs 27 and HCMV antiviral inactive.
CCOc1ccc(C(=O)Nc2ccc3nc(SCC(=O)N4CCOCC4)sc3c2)cc1 was read as HCMV antiviral inactive.
For Cc1c(-c2nsc(NC(=O)c3ccccc3)n2)nnn1-c1ccc(C(F)(F)F)c(Cl)c1 the results were HCMV antiviral inactive.
Cc1csc2nc(O)c(C(=O)NC3CCCCCC3)c(=O)n12 was read as Pf growth 48h 12µM, Pf growth 96h inconclusive, HCV inhibitor inconclusive and HCMV antiviral inconclusive.
Screening COc1cc(O)c(C(CC(=O)N2CCCC2)c2cc(OC)c(OC)c(OC)c2)c(OC)c1 (stereo not drawn) returned Pf growth 48h inconclusive, Shiga inhibitor inactive, Pf growth 96h inactive, HCV inhibitor inactive, Cycloheximide cs inactive and HCMV antiviral inactive.
Screening Cc1cc(N2CCC(C(=O)Nc3ccc(F)cc3F)CC2)n2nc(C)c(-c3ccc(Cl)cc3)c2n1 returned HCMV antiviral inactive.
`CCC1CCCCN1C(=O)COC(=O)c1n[nH]c2ccccc12` (stereo not drawn) gave Pf growth 48h inactive, Shiga inhibitor inactive, HCV inhibitor inconclusive, Cycloheximide cs 19.2 and HCMV antiviral inactive.
`CCN(CC)C(=S)Nc1ccc(Cl)c(Cl)c1` gave Pf growth 48h inactive, Shiga inhibitor inactive, Pf growth 96h inactive, HCV inhibitor inconclusive, Cycloheximide cs inactive and HCMV antiviral -65.8.
`CCc1c(C)c2cc3c(c(C)c2oc1=O)OCN(CCc1ccc(OC)c(OC)c1)C3` gave HCMV antiviral inactive.
For CC(C)OP(C)(=O)CN1CCN(CP(C)(=O)OC(C)C)CC1 (stereo not drawn) the results were Pf growth 48h inactive, Shiga inhibitor inactive, Pf growth 96h 0.522µM, HCV inhibitor inactive, Cycloheximide cs inactive and HCMV antiviral inactive.
For CCOc1ccc(S(=O)(=O)N2CCC(C(=O)N3CCCC3)CC2)cc1C the results were Pf growth 48h inactive, Shiga inhibitor inactive, Pf growth 96h inactive, HCV inhibitor inactive, Cycloheximide cs inactive and HCMV antiviral inactive.
`NC(=O)c1ccccc1NC(=O)COc1ccc2c(c1)OCO2` gave Pf growth 48h inactive, Shiga inhibitor 85, Pf growth 96h inconclusive, HCV inhibitor inactive, Cycloheximide cs 29 and HCMV antiviral inactive.
For CCC(=O)Nc1ccc(C(=O)COC(=O)Cc2ccsc2)cc1 the results were Pf growth 48h inconclusive, Pf growth 96h inconclusive, HCV inhibitor inactive and HCMV antiviral inactive.
`O=C(Cn1c(CO)nc2ccccc21)NC1CCCCCC1` gave Pf growth 48h inactive, Shiga inhibitor inactive, Pf growth 96h inactive and Cycloheximide cs inactive.
